Measured values reported in PubChem BioAssay (EPA / NIEHS).
Results filed as inconclusive are left out. The source holds several records for some structures; these can differ, active in one and inactive in another. Calls of active or inactive are those of the source. How the source made its calls, unless noted: active means hit-call score of the fitted dose curve at least 0.9, where 1 is the maximum; inactive means score below 0.9.

Experiments:
[1] = molecular target: Nuclear respiratory factor 1 (Homo sapiens) (UniProt Q16656); assay: ATG_NRF1_CIS: Attagene CIS-FACTORIAL HepG2 Assay for human Nuclear Respiratory Factor 1 (NRF1) Orphan Gene (AID 2282987); settings: HepG2 NRF1 cis-element reporter, Attagene multiplex; actives raise or lower the signal
Sequence of Nuclear respiratory factor 1 (Homo sapiens) (Q16656 whole entry, looked up): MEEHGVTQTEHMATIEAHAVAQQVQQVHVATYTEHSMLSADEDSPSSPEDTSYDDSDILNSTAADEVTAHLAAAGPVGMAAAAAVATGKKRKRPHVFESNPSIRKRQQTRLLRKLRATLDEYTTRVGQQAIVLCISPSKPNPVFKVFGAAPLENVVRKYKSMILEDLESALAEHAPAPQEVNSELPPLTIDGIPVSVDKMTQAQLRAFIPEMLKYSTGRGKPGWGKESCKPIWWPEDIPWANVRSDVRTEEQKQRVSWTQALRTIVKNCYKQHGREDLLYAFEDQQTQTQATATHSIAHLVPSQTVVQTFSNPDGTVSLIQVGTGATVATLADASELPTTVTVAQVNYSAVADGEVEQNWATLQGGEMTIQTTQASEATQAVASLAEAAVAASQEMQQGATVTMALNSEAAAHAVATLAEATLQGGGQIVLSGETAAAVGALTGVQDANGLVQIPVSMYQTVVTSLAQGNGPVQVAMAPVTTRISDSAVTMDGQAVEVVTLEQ
Method in brief: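 Endogenous factor activity was captured via cis-element-driven reporter transcripts in HepG2 cells. Following 24 h chemical treatment, transcripts were quantified by RT-PCR and capillary electrophoresis.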

[2] = ATG_NFI_CIS: Attagene CIS-FACTORIAL HepG2 Assay for human Nuclear Factor I (NFI) (AID 2282989); settings: HepG2 cis-regulatory reporter, NFI response element transcription; actives raise or lower the signal
Method in brief: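 Endogenous TF activity in HepG2 cells transiently transfected with cis-element-driven multiplexed reporter units, read 24 h after dosing. Reporter mRNA quantified by RT-PCR, 6-FAM labelling, HpaI digestion and capillary electrophoresis; bidirectional fit versus DMSO.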

[3] = molecular target: Myc proto-oncogene protein (Homo sapiens) (UniProt P01106); assay: ATG_Myc_CIS: Attagene CIS-FACTORIAL HepG2 Assay for human Myelocytomatosis (Myc) Proto-Oncogene Transcription Factor (AID 2282990); settings: HepG2, Attagene cis-reporter transcription factor activity; actives raise or lower the signal
Sequence of Myc proto-oncogene protein (Homo sapiens) (P01106 whole entry, looked up, the tested form may be a part): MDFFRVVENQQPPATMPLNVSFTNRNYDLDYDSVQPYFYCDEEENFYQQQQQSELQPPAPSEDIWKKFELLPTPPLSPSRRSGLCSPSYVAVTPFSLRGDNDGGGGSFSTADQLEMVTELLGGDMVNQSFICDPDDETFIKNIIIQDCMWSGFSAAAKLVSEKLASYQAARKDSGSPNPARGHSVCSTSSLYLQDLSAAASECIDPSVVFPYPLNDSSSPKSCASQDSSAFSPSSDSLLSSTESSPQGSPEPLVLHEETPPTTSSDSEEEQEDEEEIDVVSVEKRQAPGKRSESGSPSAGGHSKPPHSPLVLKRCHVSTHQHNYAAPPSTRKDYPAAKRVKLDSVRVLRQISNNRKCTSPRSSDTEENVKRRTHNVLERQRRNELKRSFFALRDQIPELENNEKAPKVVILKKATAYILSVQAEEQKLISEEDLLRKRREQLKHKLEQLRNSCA
Method in brief: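 After 24 h chemical treatment of HepG2 cells carrying multiplexed cis-regulated reporter constructs, reporter transcripts quantified by RT-PCR and capillary electrophoresis of fluorescent fragments. Gain or loss fitted against DMSO baseline.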

[4] = ATG_NF_kB_CIS: Attagene CIS-FACTORIAL HepG2 Assay for human Nuclear Factor Kappa B (NF-kB) (AID 2282991); settings: HepG2 Attagene cis-factorial NF-kB reporter mRNA; actives raise or lower the signal
Method in brief: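 After 24 h compound incubation, transfected HepG2 cells yield total RNA; reporter cDNA is PCR-amplified, end-labelled with 6-FAM, HpaI-digested and analysed on a genetic analyser. Endogenous factor activity, DMSO-referenced bidirectional fit.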

[5] = ATG_Oct_MLP_CIS: Attagene CIS-FACTORIAL HepG2 Assay for human Octamer-Binding Transcription Factor (Oct) (AID 2282993); settings: HepG2 Attagene cis-factorial Oct reporter, mRNA; actives raise or lower the signal
Method in brief: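 HepG2 cells transiently transfected with cis-element-driven reporter transcription units (endogenous TF activity); 24 h compound exposure. Reporter mRNA quantified by RT-PCR, 6-FAM labelling, HpaI digestion and capillary electrophoresis; bidirectional fit versus DMSO baseline.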

[6] = molecular target: Cellular tumor antigen p53 (Homo sapiens) (UniProt P04637); assay: ATG_p53_CIS: Attagene CIS-FACTORIAL HepG2 Assay for human p53 Transcription Factor (AID 2282994); settings: HepG2 p53 cis-element reporter, Attagene mRNA; actives raise or lower the signal
Sequence of Cellular tumor antigen p53 (Homo sapiens) (P04637 whole entry, looked up): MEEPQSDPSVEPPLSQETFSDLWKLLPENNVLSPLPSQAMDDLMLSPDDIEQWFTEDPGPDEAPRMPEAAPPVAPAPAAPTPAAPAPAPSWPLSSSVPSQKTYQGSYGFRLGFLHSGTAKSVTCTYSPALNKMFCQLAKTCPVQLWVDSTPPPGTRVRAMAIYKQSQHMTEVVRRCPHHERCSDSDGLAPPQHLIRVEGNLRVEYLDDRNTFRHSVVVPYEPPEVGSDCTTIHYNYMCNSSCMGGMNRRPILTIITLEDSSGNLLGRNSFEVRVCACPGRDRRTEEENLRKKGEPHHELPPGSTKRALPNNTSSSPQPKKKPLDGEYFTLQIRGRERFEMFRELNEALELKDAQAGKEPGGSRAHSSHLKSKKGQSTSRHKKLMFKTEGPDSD
Method in brief: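 HepG2 cells transiently transfected with cis-regulated multiple reporter transcription units, dosed 24 h. Reporter mRNA measured by RT-PCR, 6-FAM primer extension, HpaI digestion and capillary electrophoresis; bidirectional fit relative to DMSO.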

[7] = BSK_3C_uPAR: BioMAP Diversity Plus: 3C Assay for Urokinase-type plasminogen activator receptor (uPAR) Biomarker Activity (AID 2282998); settings: BioMAP 3C HUVEC, uPAR biomarker ELISA; actives raise or lower the signal
Method in brief: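 Primary human umbilical vein endothelial cells, 3C system; surface uPAR measured by ELISA 24 h after dosing. Cytotoxicity via SRB total protein in parallel cultures; bidirectional fit against DMSO.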

[8] = BSK_3C_VCAM1: BioMAP Diversity Plus: 3C Assay for Vascular cell adhesion molecule 1 (VCAM1) Biomarker Activity (AID 2282999); settings: BioMAP 3C HUVEC, VCAM1 ELISA, cytokine-stimulated; actives raise or lower the signal
Method in brief: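 Endothelial cells from human umbilical vein are treated with test chemical. At 24 h, VCAM-1 is measured by ELISA, and responses in either direction are fitted relative to DMSO.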

[9] = BSK_4H_Eotaxin3: BioMAP Diversity Plus: 4H Assay for Eotaxin 3 Biomarker Activity (AID 2283000); settings: primary human endothelial cells (HUVEC); actives raise or lower the signal
Method in brief: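 Chemicals were added to human umbilical vein endothelium cultures, and Eotaxin-3 was quantified by ELISA at 24 h. Values were derived by bidirectional fitting with DMSO serving as negative control and activity baseline.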

[10] = molecular target: human Peroxisome Proliferator-activated Receptor alpha (PPARa), PPARA (gene 5465) (UniProt Q07869); assay: ATG_PPARa_TRANS: Attagene TRANS-FACTORIAL HepG2 Assay for human Peroxisome Proliferator-activated Receptor alpha (PPARa) (AID 2283001; active means hit-call score of the fitted dose curve at least 0.9, where 1 is the maximum)
Sequence of human Peroxisome Proliferator-activated Receptor alpha (PPARa), PPARA (gene 5465) (Q07869 whole entry, looked up, the tested form may be a part): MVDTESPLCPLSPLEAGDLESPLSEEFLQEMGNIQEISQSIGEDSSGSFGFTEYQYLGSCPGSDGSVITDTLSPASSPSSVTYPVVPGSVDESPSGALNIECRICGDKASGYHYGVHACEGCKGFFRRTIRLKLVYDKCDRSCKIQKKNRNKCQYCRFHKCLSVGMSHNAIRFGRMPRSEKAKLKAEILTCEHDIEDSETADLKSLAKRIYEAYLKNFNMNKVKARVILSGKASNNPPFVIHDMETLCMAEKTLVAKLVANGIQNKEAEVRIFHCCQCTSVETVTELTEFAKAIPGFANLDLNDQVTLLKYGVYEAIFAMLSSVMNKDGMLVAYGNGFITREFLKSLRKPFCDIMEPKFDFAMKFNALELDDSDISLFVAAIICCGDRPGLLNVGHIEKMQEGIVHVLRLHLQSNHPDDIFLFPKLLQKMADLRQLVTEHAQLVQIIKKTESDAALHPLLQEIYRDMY
Method in brief: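 Reporter transcripts from GAL4-UAS units in transfected HepG2 were quantified 24 h after dosing. Detection used reverse transcription, PCR, fluorescent primer extension and capillary electrophoresis, with DMSO as baseline.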

[11] = molecular target: human Peroxisome Proliferator-activated Receptor delta (PPARd), PPARD (gene 5467) (UniProt Q03181); assay: ATG_PPARd_TRANS: Attagene TRANS-FACTORIAL HepG2 Assay for human Peroxisome Proliferator-activated Receptor delta (PPARd) (AID 2283002; active means hit-call score of the fitted dose curve at least 0.9, where 1 is the maximum)
Sequence of human Peroxisome Proliferator-activated Receptor delta (PPARd), PPARD (gene 5467) (Q03181 whole entry, looked up, the tested form may be a part): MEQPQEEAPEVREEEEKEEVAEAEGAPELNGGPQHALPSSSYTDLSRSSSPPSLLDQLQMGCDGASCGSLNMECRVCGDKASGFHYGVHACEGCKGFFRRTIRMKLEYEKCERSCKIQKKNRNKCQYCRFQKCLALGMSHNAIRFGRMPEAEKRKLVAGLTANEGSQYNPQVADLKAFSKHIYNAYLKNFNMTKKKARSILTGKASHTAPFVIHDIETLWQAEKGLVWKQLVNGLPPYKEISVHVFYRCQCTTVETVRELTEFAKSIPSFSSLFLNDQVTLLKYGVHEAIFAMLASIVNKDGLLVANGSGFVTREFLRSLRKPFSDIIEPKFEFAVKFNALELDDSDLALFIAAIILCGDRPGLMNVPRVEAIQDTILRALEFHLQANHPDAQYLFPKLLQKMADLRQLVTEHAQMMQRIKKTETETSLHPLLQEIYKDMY
Method in brief: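 Read-out is induced reporter mRNA, quantified by RT-PCR with fluorescent labelling and capillary electrophoresis after 24 h dosing. Cells are HepG2 transiently carrying multiple GAL4-UAS reporter units driven by exogenous NR-GAL4 chimeras; DMSO serves as baseline.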

[12] = molecular target: human Retinoic Acid Receptor beta (RARb), RARB (gene 5915) (UniProt P10826); assay: ATG_RARb_TRANS: Attagene TRANS-FACTORIAL HepG2 Assay for human Retinoic Acid Receptor beta (AID 2283004; active means hit-call score of the fitted dose curve at least 0.9, where 1 is the maximum)
Sequence of human Retinoic Acid Receptor beta (RARb), RARB (gene 5915) (P10826 whole entry, looked up): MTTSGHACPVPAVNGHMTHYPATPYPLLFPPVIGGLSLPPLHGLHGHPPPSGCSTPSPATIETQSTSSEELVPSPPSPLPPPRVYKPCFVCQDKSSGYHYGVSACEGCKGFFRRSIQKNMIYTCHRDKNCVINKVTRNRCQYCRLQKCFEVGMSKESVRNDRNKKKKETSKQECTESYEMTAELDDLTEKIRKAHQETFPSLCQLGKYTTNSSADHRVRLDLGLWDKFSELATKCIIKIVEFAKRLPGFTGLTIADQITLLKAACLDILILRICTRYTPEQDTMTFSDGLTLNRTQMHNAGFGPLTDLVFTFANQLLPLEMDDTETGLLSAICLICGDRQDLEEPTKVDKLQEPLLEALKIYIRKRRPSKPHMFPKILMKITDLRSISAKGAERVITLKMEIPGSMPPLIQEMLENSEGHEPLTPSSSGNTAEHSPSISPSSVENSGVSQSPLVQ
Method in brief: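 Transient transfection of HepG2 with multiple reporter units → chemical dosing, 24 h → total RNA isolation → RT with oligo(dT) → reporter-specific PCR, 6-FAM primer extension, HpaI digest → capillary electrophoresis. Positive direction vs DMSO control.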

[13] = BSK_3C_Proliferation: Cell Proliferation Assessment in the BioMAP Diversity Plus: 3C Assay (AID 2283006); settings: primary human endothelial cells (HUVEC);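 on AC50: potency may reflect either rise or fall in cell number versus DMSO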
Method in brief: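 Proliferation of human vascular endothelial primary cells after 48 h dosing, quantified as SRB-stained protein at 560 nm relative to DMSO.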

[14] = molecular target: Peroxisome proliferator-activated receptor gamma (Homo sapiens) (UniProt P37231); assay: ATG_PPARg_TRANS: Attagene TRANS-FACTORIAL HepG2 Assay for human Peroxisome Proliferator-activated Receptor-gamma (PPARg) (AID 2283007; active means hit-call score of the fitted dose curve at least 0.9, where 1 is the maximum)
Sequence of Peroxisome proliferator-activated receptor gamma (Homo sapiens) (P37231 whole entry, looked up, the tested form may be a part): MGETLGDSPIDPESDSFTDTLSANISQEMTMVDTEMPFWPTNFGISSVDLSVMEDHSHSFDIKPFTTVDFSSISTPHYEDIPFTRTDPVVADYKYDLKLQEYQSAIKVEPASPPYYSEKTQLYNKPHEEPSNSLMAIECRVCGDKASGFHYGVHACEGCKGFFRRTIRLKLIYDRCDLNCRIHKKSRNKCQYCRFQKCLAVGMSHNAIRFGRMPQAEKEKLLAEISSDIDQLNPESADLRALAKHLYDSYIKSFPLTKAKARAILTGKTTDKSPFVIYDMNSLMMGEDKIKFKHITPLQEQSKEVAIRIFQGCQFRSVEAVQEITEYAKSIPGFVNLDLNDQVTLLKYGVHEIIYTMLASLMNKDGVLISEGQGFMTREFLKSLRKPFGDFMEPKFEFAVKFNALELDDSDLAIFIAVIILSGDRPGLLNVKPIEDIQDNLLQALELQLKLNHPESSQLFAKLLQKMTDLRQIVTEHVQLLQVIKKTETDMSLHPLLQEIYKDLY
Method in brief: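 Liver-derived HepG2 cells expressing an exogenous NR-Gal4 chimera alongside GAL4-UAS reporter genes; 24 h exposure. Fluorescence of reporter RT-PCR products, separated by capillary electrophoresis, gives mRNA induction relative to DMSO.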

[15] = molecular target: Nuclear receptor subfamily 1 group I member 2 (Homo sapiens) (UniProt O75469); assay: ATG_PXR_TRANS: Attagene TRANS-FACTORIAL HepG2 Assay for human Pregnane X Receptor (PXR) (AID 2283008; active means hit-call score of the fitted dose curve at least 0.9, where 1 is the maximum)
Sequence of Nuclear receptor subfamily 1 group I member 2 (Homo sapiens) (O75469 whole entry, looked up, the tested form may be a part): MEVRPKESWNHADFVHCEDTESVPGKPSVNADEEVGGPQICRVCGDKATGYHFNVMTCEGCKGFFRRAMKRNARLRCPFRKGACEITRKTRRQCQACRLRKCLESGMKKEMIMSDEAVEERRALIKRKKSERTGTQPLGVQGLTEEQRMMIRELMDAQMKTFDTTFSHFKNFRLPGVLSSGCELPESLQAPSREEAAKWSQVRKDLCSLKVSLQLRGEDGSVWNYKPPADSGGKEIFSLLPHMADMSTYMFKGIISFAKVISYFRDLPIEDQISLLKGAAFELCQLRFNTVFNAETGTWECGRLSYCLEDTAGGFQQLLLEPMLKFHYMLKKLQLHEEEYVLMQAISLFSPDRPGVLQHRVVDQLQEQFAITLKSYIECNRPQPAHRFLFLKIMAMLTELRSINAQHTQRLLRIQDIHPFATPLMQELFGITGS
Method in brief: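 HepG2 cells transiently transfected with GAL4-UAS reporter units and PXR-Gal4 chimera, exposed 24 h. Reporter mRNA quantified by RT-PCR, fluorescent labelling, HpaI digestion and capillary electrophoresis; gain of signal vs DMSO.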

[16] = BSK_3C_TissueFactor: BioMAP Diversity Plus: 3C Assay for Tissue Factor Biomarker Activity (AID 2282997); settings: BioMAP 3C HUVEC, tissue factor biomarker readout; actives raise or lower the signal
Method in brief: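 ELISA read-out of Tissue Factor levels on human umbilical vein endothelium collected 24 h after chemical dosing. Gain or loss of signal was fitted relative to DMSO.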

[17] = read-out: Intercellular Adhesion Molecule 1 (ICAM1), ICAM1 (gene 3383); assay: BSK_3C_ICAM1: BioMAP Diversity Plus: 3C Assay for Intercellular Adhesion Molecule 1 (ICAM1) Biomarker Activity (AID 2283003); settings: primary human endothelial cells (HUVEC); actives raise or lower the signal
Method in brief: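 Human vascular endothelial primary cells, 3C conditions, 24 h treatment. ICAM-1 by ELISA.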

[18] = molecular target: human Retinoic Acid Receptor gamma (RARg), RARG (gene 5916) (UniProt P13631); assay: ATG_RARg_TRANS: Attagene TRANS-FACTORIAL HepG2 Assay for human Retinoic Acid Receptor gamma (RARg) (AID 2283009; active means hit-call score of the fitted dose curve at least 0.9, where 1 is the maximum)
Sequence of human Retinoic Acid Receptor gamma (RARg), RARG (gene 5916) (P13631 whole entry, looked up, the tested form may be a part): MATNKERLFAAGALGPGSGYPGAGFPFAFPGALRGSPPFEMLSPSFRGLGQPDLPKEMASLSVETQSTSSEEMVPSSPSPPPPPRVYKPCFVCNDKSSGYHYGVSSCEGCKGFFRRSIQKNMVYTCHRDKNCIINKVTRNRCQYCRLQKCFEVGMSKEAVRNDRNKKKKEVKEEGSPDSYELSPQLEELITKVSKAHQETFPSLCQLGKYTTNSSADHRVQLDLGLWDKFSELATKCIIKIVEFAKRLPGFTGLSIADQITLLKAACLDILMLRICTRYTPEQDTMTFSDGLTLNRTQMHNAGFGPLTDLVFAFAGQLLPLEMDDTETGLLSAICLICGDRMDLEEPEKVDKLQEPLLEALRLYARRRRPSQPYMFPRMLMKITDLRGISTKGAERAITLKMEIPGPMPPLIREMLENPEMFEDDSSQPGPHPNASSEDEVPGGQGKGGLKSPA
Method in brief: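 HepG2, RARg-GAL4 TRANS system, 24 h exposure; reporter mRNA by RT-PCR + CE fluorescence; increase over DMSO.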

[19] = ATG_NRF2_ARE_CIS: Attagene CIS-FACTORIAL HepG2 Assay for human Nuclear Factor Erythroid 2 Related Factor 2 (NFR2) response to Antioxidant Response Elements (ARE) (AID 2282992); settings: HepG2 Attagene ARE/NRF2 reporter, transcription factor activity; actives raise or lower the signal;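 on AC50: reporter mRNA level measured by RT-PCR and capillary electrophoresis fluorescence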
Method in brief: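 HepG2 cells transiently transfected with multiplexed cis-element reporter constructs, 24 h after chemical dosing; reporter mRNA quantified by RT-PCR, fluorescent primer extension, HpaI digestion and capillary electrophoresis. Bidirectional fit relative to DMSO.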

[20] = molecular target: Retinoic acid receptor alpha (Homo sapiens) (UniProt P10276); assay: ATG_RARa_TRANS: Attagene TRANS-FACTORIAL HepG2 Assay for human Retinoic Acid Receptor alpha (RARa) (AID 2283005; active means hit-call score of the fitted dose curve at least 0.9, where 1 is the maximum)
Sequence of Retinoic acid receptor alpha (Homo sapiens) (P10276 whole entry, looked up, the tested form may be a part): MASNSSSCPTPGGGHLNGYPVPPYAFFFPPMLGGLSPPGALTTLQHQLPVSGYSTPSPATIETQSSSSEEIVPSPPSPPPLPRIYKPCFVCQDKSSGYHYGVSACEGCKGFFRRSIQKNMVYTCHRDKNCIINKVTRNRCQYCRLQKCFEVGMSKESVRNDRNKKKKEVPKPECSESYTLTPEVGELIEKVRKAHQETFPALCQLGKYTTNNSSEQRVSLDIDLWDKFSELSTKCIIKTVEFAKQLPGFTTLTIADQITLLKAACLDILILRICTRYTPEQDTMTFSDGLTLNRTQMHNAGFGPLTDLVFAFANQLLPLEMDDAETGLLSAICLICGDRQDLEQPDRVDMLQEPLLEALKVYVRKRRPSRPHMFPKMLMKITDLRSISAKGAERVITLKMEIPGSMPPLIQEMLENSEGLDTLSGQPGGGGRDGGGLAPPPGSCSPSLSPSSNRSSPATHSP
Method in brief: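 Reporter transcripts, measured by RT-PCR with fluorescent labeling and capillary electrophoresis after 24 h dosing, reflect activity of an exogenous human RARa–GAL4 fusion in transiently transfected HepG2. Fitted for increase relative to DMSO.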

Measured: AC50

Cn1cc[nH]c1=S
not listed: [14] | [15] | [16] | [17] | [18] | [19] | [20]
inactive: all other assays above

CC(C)CCCCCCOC(=O)C1CCCCC1C(=O)OCCCCCCC(C)C (stereo unspecified)
active: [15] 1.37 µM
not listed: [6] | [11] | [16] | [17] | [18] | [19] | [20]
inactive: all other assays above

COc1cc(C(C)C)c2c(c1)S(=O)(=O)N(COc1cc(=O)n3cccc(OCCN4CCCCC4)c3n1)C2=O
active: [2] 3.64 µM | [3] 2.75 µM | [4] 10.3 µM | [5] 4.34 µM | [7] 2.89 µM | [8] 5.38 µM | [9] 8.57 µM | [13] 4.63 µM | [14] 2.75 µM | [15] 0.836 µM
inactive: [1] | [16] | [10] | [17] | [12] | [18]

OCc1c[nH]c2ccccc12
inactive: [1] | [2] | [3] | [5] | [6] | [8] | [10] | [11] | [20] | [18]
active: [1] 27.2 µM | [19] 26.6 µM [middle of 5 runs] | [6] 26.8 µM | [16] 0.133 µM | [7] 20 µM | [9] 6.67 µM | [13] 9.76 µM | [14] 7.94 µM [middle of 5 runs] | [15] 1.89 µM [middle of 5 runs]

C[C@@H](Oc1ccc(CNC(=O)c2cccnc2Oc2ccc3c(c2)OCO3)c(F)c1)C(=O)O
active: [14] 24.3 µM
not listed: [6] | [12] | [16] | [17] | [18] | [20]
inactive: all other assays above

C=CCc1cc(S(=O)(=O)c2ccc(O)c(CC=C)c2)ccc1O
inactive: [2] | [3] | [4] | [5] | [10] | [11]
active: [1] 33.4 µM | [19] 7.04 µM | [16] 32 µM | [7] 12.8 µM | [8] 32 µM | [9] 27.1 µM | [13] 25.8 µM | [14] 9.21 µM | [15] 3.16 µM

NC(N)=O
inactive: [1] | [2] | [3] | [4] | [19] | [5] | [7] | [8] | [9] | [11] | [13]

CCCCCCCC/C=C\CCCCCCCC(=O)OC[C@@H](O)[C@H]1OC[C@H](O)[C@H]1O
not listed: [11] | [12] | [15] | [17] | [19]
inactive: all other assays above
